Our source for the growth values is PubChem BioAssay (NCI).

Compounds without any hit were thinned out: in the full panel of roughly 83,000, 20% have a hit.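 96-well plates, one dose, 48 hours. Percent growth reported; active if below 10.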 Unmarked numbers belong to inactive results. Active and inactive are the calls of the source.

Some test systems named below: NCI-H23 lung; NCI-H226 lung; HOP-62 NSCLC; NCI-H460 lung; NCI-H522 lung; A549/ATCC NSCLC; 786-0 renal; COLO 205 colon; DU-145 prostate; K-562 leukemia; MALME-3M melanoma; MDA-MB-231 breast; RXF 393 renal; SF-268 CNS; SF-295 CNS; SF-539 CNS; UACC-257 melanoma; M14 melanoma; HCT-15 colon.
What all share (assay): NCI-60 one-dose screen, 48 h (100 = growth as untreated, 0 = no growth, -100 = all killed)
Details in all cases: 10 µM unless noted

In the case of `CO[C@H]1CC(O[C@@H]2/C(C)=C/C[C@@H]3C[C@@H](C[C@]4(CC[C@H](C)[C@@H](C5CCCCC5)O4)O3)OC(=O)[C@@H]3C=C(C)/C(=N/O)[C@H]4OC/C(=C\C=C\[C@@H]2C)[C@]43O)O[C@@H](C)C1O` (some centres not stated), the growth in the experiment on NCI-H23 lung was -76.2% (active); in the experiment with NCI-H226 lung, -84.2% (active); in the experiment with HOP-62 NSCLC, -88.8% (active); in the experiment on NCI-H460 lung it was -82.3% (active); in the experiment with NCI-H522 lung, -73.4% (active); in the experiment on A549/ATCC NSCLC, -82.9% (active). Further, the growth in the experiment on 786-0 renal was -91.1% (active); in the experiment with COLO 205 colon, -79.4% (active); in the experiment with DU-145 prostate, -96.1% (active); in the experiment with K-562 leukemia it was -36.7% (active); in the experiment on MALME-3M melanoma it was -46.3% (active); with MDA-MB-231 breast, -89% (active). In addition, the growth with RXF 393 renal is -97.2% (active); with SF-268 CNS it was -92.2% (active); in the experiment with SF-295 CNS, -89.5% (active); in the experiment with SF-539 CNS, -68.8% (active); with UACC-257 melanoma, -81.6% (active); in the experiment on M14 melanoma it was -81.4% (active). Further, the growth in the experiment with HCT-15 colon is -75.1% (active).

Turning to `CN(CC(=O)N(Cc1ccc(C2CCCCC2)cc1)c1ccc(C(=O)O)cc1)S(=O)(=O)c1c(F)c(F)c(F)c(F)c1F`, the growth in the experiment on NCI-H23 lung was -19.9% (active); with NCI-H226 lung, 97.4%; in the experiment with HOP-62 NSCLC it was 60.6%; in the experiment on NCI-H460 lung, 96%; in the experiment with NCI-H522 lung, 44.7%; in the experiment with A549/ATCC NSCLC, 100%. The growth was 12.9% with COLO 205 colon; -18% (active) in the experiment with DU-145 prostate; 1.31% (active) with K-562 leukemia; 62% in the experiment on MALME-3M melanoma; -28.7% (active) with MDA-MB-231 breast; -87.3% (active) in the experiment with RXF 393 renal. The growth was 67.5% with SF-268 CNS; 108% in the experiment with SF-295 CNS; 99.2% in the experiment on SF-539 CNS; 31.6% with UACC-257 melanoma; 19.9% with M14 melanoma; -46.1% (active) with HCT-15 colon.

Take `COc1ccc(-c2c(-c3cc(OC)c(OC)c(OC)c3)noc2N)cc1`: the growth was 31.1% in the experiment on NCI-H23 lung; 16% in the experiment with NCI-H226 lung; 41.4% in the experiment on HOP-62 NSCLC; 7.26% (active) with NCI-H460 lung; -28.9% (active) in the experiment with NCI-H522 lung; 22.3% in the experiment on A549/ATCC NSCLC. For the same compound, the growth is 20% with 786-0 renal; -72% (active) in the experiment with COLO 205 colon; -3.15% (active) in the experiment on DU-145 prostate; 11.8% with K-562 leukemia; 67.5% in the experiment on MALME-3M melanoma; 17.1% in the experiment with MDA-MB-231 breast. The growth with RXF 393 renal was 26.5%; in the experiment on SF-268 CNS, 23.8%; in the experiment on SF-295 CNS it was 8.4% (active); in the experiment with SF-539 CNS, 19.3%; in the experiment on UACC-257 melanoma it was 77.5%; with M14 melanoma, 15.2%. In addition, the growth in the experiment on HCT-15 colon is 28%.

On to `CCC1=C(c2ccc(OC)cc2)C(C)(C)Oc2cc(O)c(CN3CCCC3)cc21`, for which the growth in the experiment on NCI-H23 lung was 68.1%; in the experiment with NCI-H226 lung, 97.6%; in the experiment with HOP-62 NSCLC, 71.4%; in the experiment with NCI-H460 lung it was 86.6%; with NCI-H522 lung, 41.5%; in the experiment with A549/ATCC NSCLC, 85.1%. Further, the growth in the experiment on 786-0 renal was 59%; in the experiment on COLO 205 colon it was 65.9%; in the experiment on DU-145 prostate, 93.8%; in the experiment on K-562 leukemia it was 19.7%; in the experiment with MALME-3M melanoma, 77.2%; in the experiment on MDA-MB-231 breast, 95.8%. For the same compound, the growth was 79.9% in the experiment with RXF 393 renal; 88.4% with SF-268 CNS; 51% in the experiment with SF-295 CNS; 76.8% in the experiment on SF-539 CNS; 72% in the experiment with UACC-257 melanoma; 62.1% in the experiment with M14 melanoma. In addition, the growth with HCT-15 colon is 82.2%.

Regarding `CCOc1ccccc1C(=O)OCC(=O)Nc1cccc(S(=O)(=O)N(C)C)c1`, the growth is 101% with NCI-H23 lung; 100% in the experiment on NCI-H226 lung; 94.2% in the experiment on HOP-62 NSCLC; 102% with NCI-H460 lung; 95.1% with NCI-H522 lung; 87.8% with A549/ATCC NSCLC. The growth in the experiment on 786-0 renal is 109%; in the experiment on DU-145 prostate, 115%; in the experiment on K-562 leukemia it was 104%; in the experiment on MALME-3M melanoma, 81.5%; with MDA-MB-231 breast it was 110%; in the experiment with RXF 393 renal, 64.6%. In addition, the growth in the experiment with SF-268 CNS is 122%; in the experiment on SF-295 CNS, 160%; in the experiment with SF-539 CNS it was 100%; in the experiment on UACC-257 melanoma, 93.6%; in the experiment on M14 melanoma, 107%; with HCT-15 colon, 123%.

On to `CCCCCCCC/C=C\CCCCCCCCOc1ccccc1CC(=O)NCC[N+]1(C)CCCC1`, for which the growth in the experiment on NCI-H23 lung was 78.1%; in the experiment on NCI-H226 lung it was 92.6%; with HOP-62 NSCLC, 80.6%; in the experiment with NCI-H460 lung it was 52.2%; with NCI-H522 lung it was 46.9%; in the experiment with A549/ATCC NSCLC, 75%. Also, the growth in the experiment with 786-0 renal is 80.8%; in the experiment on COLO 205 colon it was 43.1%; in the experiment on DU-145 prostate, 90.8%; in the experiment on K-562 leukemia, 41.7%; in the experiment with MALME-3M melanoma, 88.3%; in the experiment with MDA-MB-231 breast, 83.9%. Besides, the growth with SF-268 CNS was 69.1%; in the experiment on SF-295 CNS it was 98.2%; in the experiment on SF-539 CNS it was 99%; in the experiment on UACC-257 melanoma it was 88.4%; in the experiment on HCT-15 colon it was 104%.

As to `COc1cc2cn3c4ccc(O)cc4nc(N)c3c2cc1OC`, the growth in the experiment with NCI-H23 lung was 0.98% (active); in the experiment on NCI-H226 lung, 25.7%; in the experiment with HOP-62 NSCLC it was 11.9%; in the experiment on NCI-H460 lung, 1.19% (active); in the experiment with NCI-H522 lung it was -39.4% (active); in the experiment on A549/ATCC NSCLC, 18.4%. Moreover, the growth in the experiment on 786-0 renal is 6.11% (active); in the experiment on MALME-3M melanoma, 31.2%; with MDA-MB-231 breast it was 61.6%; in the experiment with RXF 393 renal it was 9.93% (active); in the experiment on SF-268 CNS, 20.8%; in the experiment on SF-295 CNS, 9.44% (active). For the same compound, the growth in the experiment with SF-539 CNS was -18.3% (active); in the experiment on UACC-257 melanoma it was 6.97% (active); in the experiment on M14 melanoma, -9.75% (active); with HCT-15 colon it was 31.4%.

Consider `CC/C(=C\c1ccc(N(C)C)cc1)c1ccncc1`, for which the growth was 63.3% in the experiment with NCI-H23 lung; 74.8% in the experiment with NCI-H226 lung; 14.3% with NCI-H460 lung; 43.5% with A549/ATCC NSCLC; 54.6% in the experiment on 786-0 renal; 36.1% in the experiment on COLO 205 colon. Besides, the growth with DU-145 prostate was 85%; in the experiment on K-562 leukemia it was 16.2%; in the experiment on MALME-3M melanoma, 9.47% (active); in the experiment on MDA-MB-231 breast it was 51.6%; with RXF 393 renal it was 91.1%; in the experiment with SF-268 CNS, 71.7%. In addition, the growth in the experiment on SF-295 CNS was 49%; in the experiment on SF-539 CNS, 58.6%; in the experiment with UACC-257 melanoma, 75%; in the experiment with M14 melanoma, 29.6%; in the experiment with HCT-15 colon it was 37.5%.

Take `CN(CCOc1ccc(CC2SC(=O)NC2=O)cc1)c1ccccn1` (configuration not stated): the growth is 99.7% in the experiment with NCI-H23 lung; 98.9% with NCI-H226 lung; 94.3% in the experiment on HOP-62 NSCLC; 102% in the experiment with NCI-H460 lung; 95.9% in the experiment with NCI-H522 lung; 99.2% with A549/ATCC NSCLC. Besides, the growth with 786-0 renal was 108%; in the experiment on COLO 205 colon, 82.7%; in the experiment on DU-145 prostate, 107%; in the experiment with K-562 leukemia, 118%; with MALME-3M melanoma, 88.3%; with MDA-MB-231 breast, 86.5%. The growth in the experiment with RXF 393 renal is 110%; with SF-268 CNS, 105%; in the experiment with SF-295 CNS, 98.9%; in the experiment on SF-539 CNS, 104%; with UACC-257 melanoma, 98.4%; in the experiment with M14 melanoma it was 99.7%. In the experiment with HCT-15 colon, the growth is 96.2%.
